# Records with an inconclusive call do not appear. The source made the active and inactive calls. Unless noted, calls follow the shape of the dose curve; as a rule, active = well fitted curve in the direction sought with a large enough effect; inconclusive = small, poorly fitted or top-dose-only effect, or another doubt; inactive = no such curve, though single readings can be large; an effect the other way counts as inactive or inconclusive.
# Experiments:
# [1] = molecular target: Catechol O-methyltransferase (Homo sapiens) (UniProt P21964); test: Confirmatory Screen for Target Class Profiling of Small Molecule Inhibitors of Methyltransferases (AID 1745852; calls by dose curve; also: potency is read from the fitted curve at half-maximal effect; as to activity change, negative = inhibition: % is scaled to controls: 0 for no effect and ±100 for the full control effect); settings: MTase-Glo luminescence, SAH detection, recombinant enzyme; measured here: COMT max response; stronger effect = lower value
# Catechol O-methyltransferase (Homo sapiens), sequence (P21964 whole entry, looked up): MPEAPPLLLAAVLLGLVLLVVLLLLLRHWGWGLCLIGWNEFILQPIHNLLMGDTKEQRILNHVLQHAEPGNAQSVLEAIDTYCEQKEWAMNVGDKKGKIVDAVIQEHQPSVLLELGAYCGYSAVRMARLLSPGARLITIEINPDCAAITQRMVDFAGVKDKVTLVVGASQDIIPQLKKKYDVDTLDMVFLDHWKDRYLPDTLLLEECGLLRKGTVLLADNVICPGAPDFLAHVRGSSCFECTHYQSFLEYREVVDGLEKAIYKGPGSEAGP
# [2] = molecular target: Guanidinoacetate N-methyltransferase (Homo sapiens) (UniProt Q14353); test: as above; settings: MTase-Glo luminescence, SAH detection, recombinant enzyme; activity change, negative = inhibition: at 57.3 µM (top of the series) unless noted
# [3] = molecular target: Nicotinamide N-methyltransferase (Homo sapiens) (UniProt P40261); test: as above; settings: MTase-Glo luminescence, SAH detection, recombinant enzyme; measured here: NNMT max response; stronger effect = lower value
# Nicotinamide N-methyltransferase (Homo sapiens), sequence (P40261 whole entry, looked up): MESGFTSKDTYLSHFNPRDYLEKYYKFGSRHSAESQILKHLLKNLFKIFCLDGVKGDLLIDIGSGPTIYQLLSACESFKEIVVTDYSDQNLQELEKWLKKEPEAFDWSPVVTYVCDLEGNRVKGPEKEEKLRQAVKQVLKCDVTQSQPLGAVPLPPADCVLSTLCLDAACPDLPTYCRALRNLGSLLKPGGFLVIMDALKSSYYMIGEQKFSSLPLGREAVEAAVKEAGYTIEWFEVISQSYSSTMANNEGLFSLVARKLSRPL
# [4] = molecular target: Phenylethanolamine N-methyltransferase (Homo sapiens) (UniProt P11086); test: as above; settings: MTase-Glo luminescence, SAH detection, recombinant enzyme; measured here: PNMT max response; stronger effect = lower value
# Phenylethanolamine N-methyltransferase (Homo sapiens), sequence (P11086 whole entry, looked up): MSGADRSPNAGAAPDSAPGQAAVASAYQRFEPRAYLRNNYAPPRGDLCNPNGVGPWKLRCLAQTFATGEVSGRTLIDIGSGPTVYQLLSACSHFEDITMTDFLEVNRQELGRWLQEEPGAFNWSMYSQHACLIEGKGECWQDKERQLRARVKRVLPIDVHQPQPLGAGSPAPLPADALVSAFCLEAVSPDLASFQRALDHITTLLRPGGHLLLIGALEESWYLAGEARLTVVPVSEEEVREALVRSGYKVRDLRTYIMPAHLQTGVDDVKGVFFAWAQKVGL
# [5] = molecular target: Rap guanine nucleotide exchange factor 4 (Homo sapiens) (UniProt Q8WZA2); test: Confirmatory qHTS for agonist of cAMP-regulated guanine nucleotide exchange factor 4 (EPAC2) (AID 1645884); settings: EPAC2 GEF activity, Rap1B-BODIPY-GDP fluorescence; series mostly up to 154 µM;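 also: nucleotide exchange releases bodipy-GDP from Rap1 and this lowers its fluorescence; nearly all actives have a fitted effect of over 65% in size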; also: potency is read from the fitted curve at half-maximal effect
# Rap guanine nucleotide exchange factor 4 (Homo sapiens), sequence (Q8WZA2 whole entry, looked up): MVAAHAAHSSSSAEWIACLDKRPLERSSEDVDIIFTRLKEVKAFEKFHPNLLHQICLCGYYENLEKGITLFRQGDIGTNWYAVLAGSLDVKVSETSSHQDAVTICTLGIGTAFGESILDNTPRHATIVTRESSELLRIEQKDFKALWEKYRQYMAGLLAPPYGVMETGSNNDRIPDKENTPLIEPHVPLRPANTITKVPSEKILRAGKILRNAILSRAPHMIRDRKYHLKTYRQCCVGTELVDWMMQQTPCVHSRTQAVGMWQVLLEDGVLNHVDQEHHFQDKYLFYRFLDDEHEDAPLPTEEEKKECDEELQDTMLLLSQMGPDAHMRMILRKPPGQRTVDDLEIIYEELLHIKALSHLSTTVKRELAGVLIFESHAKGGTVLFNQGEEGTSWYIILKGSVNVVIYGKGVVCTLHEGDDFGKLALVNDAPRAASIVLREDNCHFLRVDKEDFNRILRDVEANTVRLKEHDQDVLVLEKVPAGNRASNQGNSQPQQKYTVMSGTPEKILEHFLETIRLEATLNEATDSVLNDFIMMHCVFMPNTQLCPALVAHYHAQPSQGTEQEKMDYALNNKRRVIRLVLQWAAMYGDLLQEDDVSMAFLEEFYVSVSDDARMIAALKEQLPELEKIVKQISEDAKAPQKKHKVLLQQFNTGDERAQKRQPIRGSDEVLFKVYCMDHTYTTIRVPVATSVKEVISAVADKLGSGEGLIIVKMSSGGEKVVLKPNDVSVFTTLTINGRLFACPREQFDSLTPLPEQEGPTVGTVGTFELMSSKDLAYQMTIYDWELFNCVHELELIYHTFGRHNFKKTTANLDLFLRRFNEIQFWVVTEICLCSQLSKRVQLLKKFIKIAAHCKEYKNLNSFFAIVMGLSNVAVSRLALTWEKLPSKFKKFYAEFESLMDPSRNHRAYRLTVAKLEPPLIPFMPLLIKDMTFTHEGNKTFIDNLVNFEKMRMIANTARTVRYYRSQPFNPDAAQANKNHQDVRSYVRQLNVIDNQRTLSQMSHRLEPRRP
# [6] = molecular target: Rap guanine nucleotide exchange factor 4 (Homo sapiens) (UniProt Q8WZA2); test: Confirmatory qHTS for antagonist of cAMP-regulated guanine nucleotide exchange factor 4 (EPAC2) (AID 1645885); settings: EPAC2 Rap1B-BODIPY-GDP exchange fluorescence, biochemical; series mostly up to 114 µM; also: nearly all actives have a fitted effect of over 25% in size; also: potency is read from the fitted curve at half-maximal effect; as to activity change, negative = inhibition: % is scaled to controls: 0 for no effect and ±100 for the full control effect
# [7] = NCATS anti-infectives library activity on HEK293 viability as a counter-qHTS vs the C. elegans viability qHTS (AID 1745854); settings: HEK293 viability counter-screen; series mostly up to 41.8 µM;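 also: HEK293 cells exposed to compounds for 24 hr before the viability read; % is scaled to controls: 0 for no effect and ±100 for the full control effect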
# Description: Assay Development and Screening Technology Laboratory (ADST)
# National Center for Advancing Translational Sciences (NCATS), Rockville, MD
# National Institute of Health (NIH), Bethesda, Maryland
# Caenorhabditis elegans has helped elucidate the evolutionarily conserved genetics underlying pathways and cellular processes implicated in human disease and may be ideally positioned to reveal novel pharmacological properties of exiting drugs. The organism's short life cycle and microscopic size is applicable to the technical requirements of high-throughput screening. Here a quantitative high-throughput screening (qHTS)-based forward chemical biology platform has been developed using C. elegans. 384-well microtiter plate laser scanning cytometry was used in the rapid detection and quantification of the fluorescent protein-encoded phenotype to score worm viability. In a proof-of-concept study, the pharmacological qHTS profile obtained from a library of 643 anti-infective compounds.
# 1. Inglese, J., Auld, D. S., Jadhav, A., Johnson, R. L., Simeonov, A., Yasgar, A., Zheng, W., and Austin, C. P. (2006) Quantitative high-throughput screening: A titration-based approach that efficiently identifies biological activities in large chemical libraries, P Natl Acad Sci USA 103, 11473-11478.
# 2. Auld, D. S., Johnson, R. L., Zhang, Y. Q., Veith, H., Jadhav, A., Yasgar, A., Simeonov, A., Zheng, W., Martinez, E. D., Westwick, J. K., Austin, C. P., and Inglese, J. (2006) Fluorescent protein-based cellular assays analyzed by laser-scanning microplate cytometry in 1536-well plate format, Method Enzymol 414, 566-589.
# 3. Zuck, P., Lao, Z., Skwish, S., Glickman, J. F., Yang, K., Burbaum, J., and Inglese, J. (1999) Ligand-receptor binding measured by laser-scanning imaging, Proc Natl Acad Sci U S A 96, 11122-11127.
# PROTOCOL TABLE (as described by Inglese J, Shamu CE and Guy RK. 2007)
# SEQUENCE No. (e.g., 1, 2, 3, etc.); […] (e.g., C. elegans, Compounds, Incubation, Read, etc.); VALUE and DESCRIPTION.
# 1. Compounds. Library compounds and digitonin control added at 25 nL per well to 7 assay ready 1536-well Greiner white/solid bottom high base, TC plates and two DMSO control plates, transferred by Echo acoustic dispenser.
# 2. Cells. Seed 1500 HEK293 per well in 6 uL into assay ready Greiner 1536-well plates.
# 3. Incubation. Incubate plated cells with compounds at 37C in 5% CO2, 95% RH for 24 hr.
# 4. Reagent. Add 4 uL of CellTiter-Glo reagent from Promega per well of Greiner 1536-well plates with BioRAPTR FRD.
# 5. Incubation. Incubate treated cells at room temperature for 10 min., protect from light.
# 6. Detector. CellTiter-Glo luminescence measured using CCD-based camera (Viewlux) with settings as follows: Exposure, 1 sec; Gain, High; Speed, Slow; Binning, 2X.
# NOTES (numbers refer to Sequence numbers above; values are from representative experiments)
# 1. NIH Anti-Infectives library pre-dispensed into 7 assay ready 1536-well Greiner white/solid bottom high base, TC plates with Echo 555 acoustic dispenser. Most compounds dispensed at 10 mM high concentration and plated in 7-pt 1:5 inter-plate titration at 25 nl / well for a final assay concentration range of 41.7 uM - 2.7 nM. Two 1536-well Greiner assay plates of DMSO plated as screening controls to be read at the beginning and the end of the screen. Controls included DMSO vehicle control added at 25 nl/well to each well of column 1 and […] (83.3 uM final assay concentration), and Digitonin titrated 1:2 at 25 nl/ well to column 4 in duplicate for a final assay concentration range of 83.3 uM - 2.5 nM.
# 2. HEK293 cells grown for 48 hr in one T175 culture flask in DMEM high glucose media supplemented with 10% FBS and 1% Pen/Strep antibiotic. Cells trypsinized and diluted in 10 ml supplemented media, strained through 40 µm cell strainer, and diluted to a total volume of 40 ml with supplemented media. […]
# [8] = molecular target: Nuclear receptor subfamily 1 group I member 3 (Homo sapiens) (UniProt Q14994); test: Primary qHTS for antagonist of constitutive androstane receptor (CAR) against the NCATS DSHEA and TCM libraries (AID 1794836); settings: CAR reporter cell assay, antagonist mode, luciferase; series mostly up to 40 µM;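 also: HepG2 cells stably expressing hCAR with CYP2B6 luciferase reporter stimulated by CITCO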
# Nuclear receptor subfamily 1 group I member 3 (Homo sapiens), sequence (Q14994 whole entry, looked up): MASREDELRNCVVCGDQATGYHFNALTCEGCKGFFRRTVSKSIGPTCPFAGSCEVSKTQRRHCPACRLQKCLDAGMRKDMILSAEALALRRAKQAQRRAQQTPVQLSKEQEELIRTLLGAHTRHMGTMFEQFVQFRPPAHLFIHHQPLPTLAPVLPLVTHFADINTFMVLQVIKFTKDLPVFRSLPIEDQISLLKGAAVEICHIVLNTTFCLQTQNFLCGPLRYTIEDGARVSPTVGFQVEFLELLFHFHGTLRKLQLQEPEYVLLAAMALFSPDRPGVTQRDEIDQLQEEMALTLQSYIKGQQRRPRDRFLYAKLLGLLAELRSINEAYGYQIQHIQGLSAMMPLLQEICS
# In short: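 Antagonist mode: CAR reporter luminescence (ONE-Glo) in HepG2-CYP2B6-hCAR cells stimulated with 48 uM CITCO (final) over 24 h at 37 C, compounds titrated; viability read first by CellTiter-Fluor fluorescence.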
# [9] = Viability counterscreen for antagonist of constitutive androstane receptor (CAR) against the NCATS DSHEA and TCM libraries (AID 1794837); settings: CAR reporter cell line viability counterscreen, qHTS; series mostly up to 40 µM;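 also: compound exposure lasted 24 h before viability reading; 0% is about no effect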
# In short: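 Counterscreen performed in a 1536-well qHTS format using HepG2-CYP2B6-hCAR cells; samples titrated in the presence of 48 uM CITCO, with viability measured fluorometrically (405/540 nm) after 24 h.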
# [10] = NCATS anti-infectives library activity on the primary C. elegans qHTS viability assay (AID 1745855; calls by dose curve; also: potency is read from the fitted curve at half-maximal effect); settings: C. elegans worm area imaging, day 7; series mostly up to 41.8 µM
# In short: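 Viability is taken from GFP fluorescence of PE254-GFP-FLuc C. elegans imaged by laser cytometry over 7 days. Ten L1 worms per well grow at 21 °C on TOP10 E. coli capsules with titrated compound; levamisole marks toxicity.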
compound,measurement,setting,value
NCC(O)c1cc(O)c(O)cc1F (configuration not stated),activity,[1],129%
same,"activity change, negative = inhibition",[2],4.77%
same,activity,[3],-1.34%
same,activity,[4],31.6%
O=c1[nH]cc(N(CCCl)CCCl)c(=O)[nH]1,Potency,[5],inactive
same,Potency,[6],inactive
Cc1cc(C(=O)CN2CCCC2)c(C)n1-c1ccc(F)cc1,outcome,[7],inactive
CNc1ccc2oc(C[C@H]3O[C@@]4(CC[C@H]3C)O[C@H]([C@H](C)C(=O)c3ccc[nH]3)[C@H](C)C[C@H]4C)nc2c1C(=O)O,activity,[1],-3.19%
same,Potency,[2],34.3 µM (active)
same,activity,[3],-35.2%
same,activity,[4],-4.07%
C[C@]12Cc3cn4c(nc3C=C1CCC1C2CC[C@@]2(C)[C@H]1CC[C@@]2(O)C#N)nc1ccccc14 (some centres not stated),activity,[1],-23.1%
same,Potency,[2],0.611 µM (active)
same,activity,[3],-35.3%
same,activity,[4],-11.6%
NC(=O)CI,activity,[1],-3.06%
same,"activity change, negative = inhibition",[2],0.112%
same,activity,[3],-21.3%
same,activity,[4],-8.06%
CNC(C)C(O)c1ccc(O)cc1 (configuration not stated),outcome,[8],inactive
same,outcome,[9],inactive
CCCN1CCc2cccc3c2[C@H]1Cc1ccc(O)c(O)c1-3,activity,[1],4.79%
same,"activity change, negative = inhibition",[2],5.72%
same,activity,[3],-3.62%
same,activity,[4],6.46%
COc1cc(C(=O)O[C@H]2[C@@H]3C=CO[C@@H](O[C@@H]4O[C@H](CO)[C@@H](O)[C@H](O)[C@H]4O)[C@@H]3[C@@]3(CO)O[C@@H]23)ccc1O,activity,[1],-83.5%
same,"activity change, negative = inhibition",[2],-1.53% [at 29.8 µM]
same,activity,[3],-4.95%
same,activity,[4],-3.91%
same,outcome,[7],inactive
CCCN1CC[C@@H]2c3cc(O)ccc3CC[C@@H]21,activity,[1],1.91%
same,"activity change, negative = inhibition",[2],0.453%
same,activity,[3],-3.17%
same,activity,[4],-0.789%
CCCN1CCC[C@@H](c2cccc(O)c2)C1,activity,[1],4.08%
same,"activity change, negative = inhibition",[2],1.62%
same,activity,[3],0.9%
same,activity,[4],6.74%
CC(C)(C)c1cc(C=C(C#N)C#N)cc(C(C)(C)C)c1O,activity,[1],-14.8%
same,"activity change, negative = inhibition",[2],-1.85%
same,activity,[3],-20.4%
same,activity,[4],-25.9%
same,Potency,[10],0.29 µM (active)
COc1ccc2[nH]c3c(c2c1)CCNC3,activity,[1],-6.01%
same,"activity change, negative = inhibition",[2],5.37%
same,activity,[3],-13.7%
same,activity,[4],-2.07%
CN1CCCC1CCOC(c1cc2nccc(C(=O)O)c2[nH]1)c1ccccc1Cl (configuration not stated),outcome,[7],inactive
CN1CCC[C@@H]1Cc1c[nH]c2ccc(Nc3ncccc3[N+](=O)[O-])cc12,activity,[1],3.7%
same,"activity change, negative = inhibition",[2],2.94%
same,activity,[3],-4.11%
same,activity,[4],3.35%
CCCN(CCC)CCc1ccc(O)c(O)c1,activity,[1],153%
same,"activity change, negative = inhibition",[2],6.88%
same,activity,[3],-2.74%
same,activity,[4],-0.0665%
C[C@@H]1[C@@H]2Cc3ccc(O)cc3[C@@]1(C)CCN2CC1CC1,activity,[1],7.89%
same,"activity change, negative = inhibition",[2],6.66%
same,activity,[3],-1.08%
same,activity,[4],4.55%
N#C/C(=C/c1ccc(O)c(O)c1)C(N)=S,activity,[1],52.2%
same,"activity change, negative = inhibition",[2],-6.16%
same,activity,[3],-5.97%
same,activity,[4],1.47%
NCCc1ccc(S(=O)(=O)F)cc1,outcome,[7],inactive
CCCCCc1cc(O)c2c(c1)OC(C)(C)[C@@H]1CCC(C)=C[C@@H]21,Potency,[5],inactive
CN(N=O)c1ccc(O)c(O)c1,activity,[1],-69.3%
same,Potency,[2],27.3 µM (active)
same,activity,[3],-14.9%
same,activity,[4],-27.8%
O=C1OC2(c3cc(Br)c(O)cc3Oc3c2cc(Br)c(O)[c]3[Hg])c2ccccc21 (configuration not stated),Potency,[5],1.34 µM (active)
c1ccc2cc(CC3=NCCN3)ccc2c1,activity,[1],5%
same,"activity change, negative = inhibition",[2],3.5%
same,activity,[3],0.294%
same,activity,[4],4.14%
O=c1c2ccccc2[se]n1-c1ccccc1,Potency,[10],18.3 µM (active)
CN1CCc2cc(O)cc3c2[C@H]1Cc1ccc(O)c(O)c1-3,activity,[1],-101%
same,"activity change, negative = inhibition",[2],-1.59%
same,activity,[3],-4.5%
same,activity,[4],-1.47%
CCCN1CCc2cc(O)cc3c2[C@H]1Cc1ccc(O)c(O)c1-3,activity,[1],2.74%
same,"activity change, negative = inhibition",[2],-2.35%
same,activity,[3],-21.6%
same,activity,[4],0.0057%
C1=C2CCCN[C@H]2[C@@H]2C[C@H]1[C@H]1CCCCN1C2,outcome,[7],inactive
Cc1sc2ccccc2c1CC1=NCCN1,activity,[1],6.03%
same,"activity change, negative = inhibition",[2],4.23%
same,activity,[3],-6.99%
same,activity,[4],-30.1%
CN(N=O)c1cc(O)ccc1O,activity,[1],-96.7%
same,Potency,[2],24.3 µM (active)
same,activity,[3],-67.2%
same,activity,[4],-42.7%
CCCn1c(C)c(C(=O)c2ccc3ccccc3c2)c2ccccc21,Potency,[5],inactive
CC(N)c1cccc(Cl)c1Cl (configuration not stated),activity,[1],3.38%
same,"activity change, negative = inhibition",[2],5.58%
same,activity,[3],-1.94%
same,activity,[4],-98.4%
CCCCCOc1cc2c(cc1-c1cc(/C=C/C(=O)O)ccc1O)C(C)(C)CCC2(C)C,activity,[1],-5.76%
same,"activity change, negative = inhibition",[2],-6.96%
same,activity,[3],-28.2%
same,activity,[4],0.0952%
O=C(O)c1ccnc2cc(C(OCCN3CCCCC3)c3ccccc3Cl)[nH]c12 (configuration not stated),outcome,[7],inactive
same,Potency,[10],inactive
O=C1CN=C(c2ccccc2)c2cc(Cl)ccc2N1CC1CC1,Potency,[6],55.5 µM (active)
CC(C)(C)c1cc(O)ccc1O,Potency,[5],inactive
CN1CC[C@@]2(C)c3cc(O)ccc3N(C)C12 (some centres not stated),activity,[1],-27.2%
same,Potency,[2],24.3 µM (active)
same,activity,[3],-23.6%
same,activity,[4],-16.3%
O=C/C=C/c1ccccc1,outcome,[8],inactive
same,outcome,[9],inactive
O=[N+]([O-])c1cc(O)c(O)c([N+](=O)[O-])c1,Potency,[5],inactive
CCn1cnc2c(Nc3cccc(Cl)c3)nc(N[C@@H]3CCCC[C@@H]3N)nc21,activity,[1],7.4%
same,"activity change, negative = inhibition",[2],4.82%
same,activity,[3],-17.5%
same,activity,[4],1.09%

# From PubChem BioAssay (NCATS)
